Each structure is given as a SMILES string. Inconclusive results are not listed. Calls of active or inactive are those of the source. Calls follow the shape of the dose curve; as a rule, active = well fitted cell-killing curve with a large enough effect; inconclusive = small, poorly fitted or top-dose-only effect, or another doubt; inactive = flat fitted curve, though single readings scatter.

This experiment can be described thus: Vero cells viability counterscreen for qRT-PCR qHTS assay of selected Zika virus inhibitors. The following applies: CellTiter-Glo ATP luminescence, 24 h; series mostly up to 41.8 µM. The text has this: Assay Submitters (PI): Avindra Nath, Ph.D., National Institute of Neurological Disorders and Stroke (NINDS), Bethesda, MD Radhakrishnan Padmanabhan, Ph.D., Georgetown University (GU), Washington D.C. Zika Virus causes congenital defects, including microcephaly and is associated with Guillain-Barre syndrome, eningoencephalitis and myelitis in infected adult. […] Using a target-based approach, we hope to establish a screening paradigm to uncover novel, cell-active NS2B-NS3 protease (Zika Virus) specific inhibitors from NCATS' collection of small molecules using qHTS. […] Four assay panel was created to identify potential Zika Virus inhibitors. Namely, (1) GU unlinked NS2B-NS3 AMC tagged protease qHTS, (2) GU unlinked NS2B-NS3 Rhodamine tagged protease qHTS, (3) NINDS linked NS2B-NS3 AMC tagged protease qHTS, (4) NINDS linked NS2B-NS3 Rhodamine tagged protease qHTS. Inhibitors of the Zika virus primary screens are confirmed using qRT-PCR secondary assays, mCherry orthogonal assay, and Vero cells viability counterscreen. Cytotoxic compounds identified in the Vero cell viability counterscreen were excluded from the list of potential Zika virus inhibitors. Early Translation Branch (ETB) National Center for Advancing Translational Sciences (NCATS), Rockville, MD National Institute of Health (NIH), Bethesda, Maryland
Vero Cell Viability Assay: Vero cell cytotoxicity was determined using a luminescent readout with CellTiter Glo reagent (Promega, Madison, WI), which is based on measuring the ATP content within cells. Briefly, 4 uL of Vero cells at 2.5 x 10^5 cells/mL in DMEM containing 4% FBS were dispensed into 1536-well solid bottom tissue treated white plate using a Multidrop Combi dispenser (Thermo Scientific). Plates were incubated at 37 degrees C, 95% humidity, and 5% CO2 overnight to allow for cell attachment. Compounds were dissolved in DMSO at different concentrations and transferred via pintool (Wako Automation), for a final concentration of 57 uM - 0.029 uM. Plates were again incubated for 24 hours, followed by a 2 uL addition of CellTiter Glo. Finally, plates were incubated for 30 minutes at 37 degrees C and 5% CO2 before being read on a ViewLux (Perkin Elmer) for luminescence.
On to `CN(C)[C@@H]1C(=O)C(C(N)=O)=C(O)[C@@]2(O)C(=O)C3=C(O)c4c(O)cccc4[C@@](C)(O)[C@H]3C[C@@H]12`, for which the compound was classed as inactive.
`CCCCCOc1cc2c(cc1-c1cc(/C=C/C(=O)O)ccc1O)C(C)(C)CCC2(C)C`: the compound was classed as inactive.
Under `O=C(Nc1ccc(Br)cc1)c1cc(Br)cc(Br)c1O` stands “inactive”; under `CN(C)[C@@H]1C(=O)C(C(N)=O)=C(O)[C@@]2(O)C(=O)C3=C(O)c4c(O)ccc(Cl)c4[C@@](C)(O)[C@H]3C[C@@H]12`, “inactive”.
Under `O=C1OC(c2ccc(O)c(S(=O)(=O)O)c2)(c2ccc(O)c(S(=O)(=O)O)c2)c2c(Br)c(Br)c(Br)c(Br)c21` stands “inactive”; under `Cc1cc(SCc2sc(-c3ccc(C(F)(F)F)c(F)c3)nc2C)ccc1OCC(=O)O`, “inactive”; under `C[C@]12CC[C@@H]3c4ccc(OC(=O)N(CCCl)CCCl)cc4CC[C@H]3[C@@H]1CC[C@@H]2O`, “inactive”.
The same measure for `CC(=O)c1c(O)c(C)c(O)c(Cc2c(O)c3c(c(C(=O)/C=C/c4ccccc4)c2O)OC(C)(C)C=C3)c1O`: “inactive”; for `Oc1c(Cl)c(Cl)c(Cl)c(Cl)c1Cl`: “inactive”.

The values above are taken from PubChem BioAssay AID1347170 (National Center for Advancing Translational Sciences (NCATS), 2019).
